# Most compounds without a hit are left out; they make up all but 3.5% or so of the library.
# TEAD-YAP inh: TEAD-YAP interaction inhibition; 640,000 tested, 1.4% active; inhibition, % at 9.12 µM; HEK-TIYL cells, TEAD-Gal4/YAP UAS-luciferase luminescence; AID 1259422; in the data active = inhibition above about 32%;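 also: 0% = median of test compound wells and 100% = reference inhibitor wells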
# MITF inh: inhibitors of human MITF | O75030 | inhibition, % at 2.6 µM | AlphaScreen MITF homodimerization, bead proximity signal | 650,000 tested, 0.91% active; in the data active = inhibition above about 50%;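 also: 0% = vehicle wells with protein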
# FBW7 act: human FBW7 E3 ligase activation, primary screen; Q969H0; AlphaScreen FBW7–phospho-cyclin E peptide binding, activator screen; normalized activity (activation), % at 26.1 µM; 650,000 tested, 0.13% active; AID 1259310; in the data active = normalized activity above about 1.9%;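 also: purified mutant Fbw7 with reduced substrate affinity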
# GPR151 activ: activators of human GPR151. Q8TDV0. activation, % at 11.2 µM. PathHunter beta-arrestin GPR151 cells, luminescence. 650,000 tested, 1% active; in the data active = activation above about 4.9%;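 also: 0% = median of compound wells and 100% = cells with positive control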
# Target sequence (Q8TDV0 whole entry, looked up): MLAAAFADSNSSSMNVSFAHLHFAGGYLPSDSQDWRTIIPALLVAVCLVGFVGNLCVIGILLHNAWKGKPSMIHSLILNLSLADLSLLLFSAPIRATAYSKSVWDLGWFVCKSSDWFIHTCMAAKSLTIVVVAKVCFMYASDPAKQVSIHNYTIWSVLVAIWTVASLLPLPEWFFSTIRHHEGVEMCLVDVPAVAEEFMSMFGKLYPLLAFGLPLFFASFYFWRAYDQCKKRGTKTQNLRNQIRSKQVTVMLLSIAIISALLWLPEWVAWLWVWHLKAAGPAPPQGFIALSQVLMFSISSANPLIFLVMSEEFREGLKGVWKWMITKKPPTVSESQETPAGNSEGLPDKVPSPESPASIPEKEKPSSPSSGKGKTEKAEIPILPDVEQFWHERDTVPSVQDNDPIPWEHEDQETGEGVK
# * hit, by the source's call.
SMILES,TEAD-YAP inh,MITF inh,FBW7 act,GPR151 activ
Cc1c(Cc2ccc(Cl)cc2)c(N2CCN(C)CC2)n2c(nc3ccccc32)c1C#N,3.6,2.7,0.1,0.3
Nc1c(C(=O)Nc2nccs2)sc2nc3c(cc12)CCC3,55.8*,2.6,0.2,-1.3
COc1ccc(C(=O)Nn2c(SCC(=O)NCCc3ccc(OC)c(OC)c3)nc3ccccc3c2=O)cc1,78.2*,28.3,0.2,-0.4
O=C(CSc1nccc(=O)[nH]1)c1ccc(O)c(O)c1,1.5,55.1*,-0.2,-1.6
CCCOc1ccc(N/C(N)=N/c2nc(C)cc(C)n2)cc1,35.0*,5.2,0.0,0.4
CCCCNC(=O)c1ccccc1NC(=O)c1ccc(Br)cc1,-3.9,-6.5,0.1,0.5
COc1cc(Nc2nc(Nc3cc(OC)c(OC)c(OC)c3)c3ncn(Cc4ccc(C(F)(F)F)cc4)c3n2)cc(OC)c1OC,10.0,-6.2,-0.1,-0.8
CCc1ccc(NC(=O)CSc2nc3ccccc3c3nc(C)nn23)cc1,62.3*,9.7,0.0,0.1
Clc1cnc(Nc2ccc(-n3cnc(N4CCOCC4)n3)cc2)nc1-c1ccno1,9.1,3.6,0.6,-0.7
CCOC(=O)c1oc2c(O)c(O)ccc2c(=O)c1-c1nncn1-c1ccccc1,1.4,82.4*,-1.3,0.3
CN1CCCc2cc(C(CNC(=O)NC(C)(C)C)N(C)C)ccc21 (configuration not stated),1.2,8.8,0.0,-0.6
c1cnn(Cc2ccc(Nc3nccc(-c4cncc(N5CCOCC5)c4)n3)cc2)c1,65.3*,7.3,-0.2,1.4
COc1ccc(COC(=O)c2c(SC)nsc2SC)cc1,37.9*,1.3,-0.3,-1.9
Nc1ccc(Oc2cccc(-c3ccc(N)cc3)c2)cc1,45.8*,6.2,-0.1,-0.1
CC(=O)c1c(C)[nH]c(C(=O)OCCCCN2C(=O)c3ccccc3C2=O)c1C,53.8*,-5.6,0.0,-0.3
Cc1ncc(CN2CCC(C(=O)Nc3ccc(-n4cccn4)cc3)CC2)s1,-6.9,15.0,0.5,-0.6
CCOC(=O)c1cnc2c(OC)cccc2c1NCCOC,42.4*,0.2,-0.2,-0.6
Cc1cc(-n2cccn2)ccc1CN1CCN(C2CCCCC2)C(CCO)C1 (configuration not stated),6.4,0.7,-0.1,1.7
COc1cc(CNc2ccc(-c3cccc(C(C)=O)c3)cn2)cc(OC)c1OC,34.1*,12.8,-0.1,2.0
CCOC(=O)c1cnc(SCc2cccc(F)c2)nc1N,-75.2,-4.6,0.0,0.3
COc1ccc(-c2nc(NCCO)c3ncn(-c4ccsc4)c3n2)cc1,61.5*,3.1,0.1,1.0
Cc1[nH]c2ccc(-c3nnc(SCC(=O)N4CCCCC4C)o3)cc2c1C (configuration not stated),50.7*,-3.8,0.1,0.2
O=C(OCc1ccccc1)N1CCN2C(=O)[C@H]3CCCN3C(=O)[C@H]2C1,-5.5,-0.6,-0.4,1.7
CN(C)C(=O)C(=O)Nc1ccc(Cl)c(C(=O)N2CCC(Oc3ccc(F)cc3)CC2)c1,46.5*,8.3,-0.1,0.2
Cc1nc2c(c(N3CCCCCC3)n1)CN(S(=O)(=O)c1cccs1)CC2,3.9,-6.9,-0.1,-0.4
SMILES,TEAD-YAP inh,MITF inh,FBW7 act,GPR151 activ
O=C(N1CCCCCC1)N1c2ccccc2Sc2ccccc21,-2.9,3.4,0.0,0.1
CN1C(=O)[C@H]2CN(C(=O)Oc3ccccc3)CCN2C(=O)[C@@H]1CO,4.0,7.9,0.1,1.0
c1ccc2oc(-c3ccc(OC4CCNCC4)cc3)cc2c1,68.0*,-3.6,-0.1,1.5
O=C(NCCn1ncc2c(N3CCN(c4ccccc4)CC3)ncnc21)c1ccccc1F,48.0*,-11.6,0.1,0.0
COc1cccc2sc(N3CCN(c4nc5ccccc5s4)CC3)nc12,-3.5,6.2,0.0,1.6
CC1=C(C(=O)OCCOc2ccccc2)C(c2ccccc2[N+](=O)[O-])C2=C(CCCC2=O)N1 (configuration not stated),34.5*,1.5,-0.3,-0.5
COc1ccc(/C=C/C(=O)c2ccc(O)cc2)cc1,55.3*,-17.3,-0.1,-5.5
C/C(CCc1ccccc1)=N\Nc1ccc([N+](=O)[O-])cc1,-2.2,6.7,-0.1,0.6
COc1ccc2c(c1)CCCN2C(=O)c1cc(OC)c(OC)c(OC)c1,45.1*,14.4,0.1,2.4
COCCCNC(=O)c1ccc(SCc2cccc(OC)c2OC)c([N+](=O)[O-])c1,61.2*,3.7,0.9,-0.3
CCn1c(N2CCC(C(=O)NCCc3c[nH]c4ccccc34)CC2)nc2ccccc21,-5.4,-2.6,-0.1,1.1
CCn1c(-c2ccc(Cl)cc2)csc1=Nc1cc(OC)c(Cl)cc1OC,34.8*,5.7,-0.4,1.9
O=C(CCc1cccs1)N1CCCC(c2ccn[nH]2)C1 (configuration not stated),-1.5,8.2,0.0,1.9
Cc1nc2ccc(S(=O)(=O)NC(CC(C)C)C(=O)N3CCOCC3)cc2s1 (configuration not stated),2.1,11.9,0.1,-0.1
CSc1ccc(C(Nc2ccccn2)c2ccc3cccnc3c2O)cc1 (configuration not stated),77.9*,8.1,-1.0,0.5
N#CCSc1nc2cc(C(=O)Nc3cccc(Cl)c3)ccc2c(=O)n1-c1ccccc1,1.6,1.4,-0.1,-0.7
COc1cc(C2C(C#N)=C(N)Oc3c2ccc2ccccc32)cc(Cl)c1O (configuration not stated),63.6*,0.2,-0.1,0.9
CC1=CC(C)(C)NC(=S)N1c1ccc(Cl)cc1,5.9,14.6,-0.3,1.2
CCOC(=O)C1=C(C)N=c2s/c(=C\c3cn(Cc4ccccc4Cl)c4ccccc34)c(=O)n2C1c1ccc(OC)cc1OC (configuration not stated),4.6,1.9,0.0,-0.5
c1ccc2c(Nc3nc(Nc4ccc(N5CCOCC5)cc4)c4[nH]cnc4n3)nccc2c1,37.6*,13.6,-0.2,-1.2
COc1ccc(OC)c(CN2CCN(Cc3ccc(OC)cc3OC)CC2)c1,-3.1,29.8,-0.9,-0.3
CCCCc1ccc(-c2nc(Nc3ccc(C(F)(F)F)cc3)c3ccccc3n2)cc1,37.5*,-8.2,-0.1,-0.2
Nc1c(C(=O)NCc2cccs2)nnn1-c1ccc(Cl)cc1Cl,-1.9,1.7,0.1,0.5
COc1ccc(C(=O)Nn2c(SCc3ccc(Cl)cc3)nc3ccccc3c2=O)cc1,30.3,-2.4,0.1,0.2
Cc1sc2nc(Cc3ccccc3)n(C3CCN(C(=O)c4ccco4)CC3)c(=O)c2c1C,-6.1,5.7,0.1,0.5
CC(=O)N1CCN(CC(=O)Nc2ccc3c(c2)OC(F)(F)O3)CC1,3.3,4.8,-0.1,-0.5
COc1ccc(F)c(CN2CCC(n3nccc3NC(=O)C3CCCC3)CC2)c1,2.5,-3.4,-0.1,0.5
O=C(OCc1cc(=O)oc2cc(O)c(O)cc12)c1cc(Cl)ccc1[N+](=O)[O-],5.8,64.0*,0.0,0.7
CC(=O)c1c(C)[nH]c(C(=O)N2CCN(c3cccc(Cl)c3)CC2)c1C,52.2*,7.7,-0.1,1.3
CCOc1ccc(NS(=O)(=O)c2ccc(OC)c(OC)c2)cc1,-0.4,3.1,0.1,-1.3
